Compounds with a hit are over-represented: about 1.5% of the library has one in this group of screens.
RTF Ca sens inh – cardiac RTF calcium desensitization. P19429+P45379. IANBD-labeled cardiac RTF, Ca2+ fluorescence. inhibition, % at 7.15 µM. 340,000 tested, 0.12% active;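 active = inhibition above the mean inhibition of all tested compounds plus 3 SD, cut at about 17% in these data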;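 also: assay run at fixed EC70 calcium of 1.6 mM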
IDE cell activ – boosts human insulin-degrading enzyme activity in HEK cells | P14735 | FAbeta-B cleavage, fluorescence polarization; 0% vehicle, 100% cell-free pure enzyme wells | activation, % at 5.96 µM | 340,000 tested, 0.073% active;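 active = activation above the mean of all tested compounds plus 3 SD, set per screening campaign, cut at about 17% in these data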
Target sequence (P14735 whole entry, looked up): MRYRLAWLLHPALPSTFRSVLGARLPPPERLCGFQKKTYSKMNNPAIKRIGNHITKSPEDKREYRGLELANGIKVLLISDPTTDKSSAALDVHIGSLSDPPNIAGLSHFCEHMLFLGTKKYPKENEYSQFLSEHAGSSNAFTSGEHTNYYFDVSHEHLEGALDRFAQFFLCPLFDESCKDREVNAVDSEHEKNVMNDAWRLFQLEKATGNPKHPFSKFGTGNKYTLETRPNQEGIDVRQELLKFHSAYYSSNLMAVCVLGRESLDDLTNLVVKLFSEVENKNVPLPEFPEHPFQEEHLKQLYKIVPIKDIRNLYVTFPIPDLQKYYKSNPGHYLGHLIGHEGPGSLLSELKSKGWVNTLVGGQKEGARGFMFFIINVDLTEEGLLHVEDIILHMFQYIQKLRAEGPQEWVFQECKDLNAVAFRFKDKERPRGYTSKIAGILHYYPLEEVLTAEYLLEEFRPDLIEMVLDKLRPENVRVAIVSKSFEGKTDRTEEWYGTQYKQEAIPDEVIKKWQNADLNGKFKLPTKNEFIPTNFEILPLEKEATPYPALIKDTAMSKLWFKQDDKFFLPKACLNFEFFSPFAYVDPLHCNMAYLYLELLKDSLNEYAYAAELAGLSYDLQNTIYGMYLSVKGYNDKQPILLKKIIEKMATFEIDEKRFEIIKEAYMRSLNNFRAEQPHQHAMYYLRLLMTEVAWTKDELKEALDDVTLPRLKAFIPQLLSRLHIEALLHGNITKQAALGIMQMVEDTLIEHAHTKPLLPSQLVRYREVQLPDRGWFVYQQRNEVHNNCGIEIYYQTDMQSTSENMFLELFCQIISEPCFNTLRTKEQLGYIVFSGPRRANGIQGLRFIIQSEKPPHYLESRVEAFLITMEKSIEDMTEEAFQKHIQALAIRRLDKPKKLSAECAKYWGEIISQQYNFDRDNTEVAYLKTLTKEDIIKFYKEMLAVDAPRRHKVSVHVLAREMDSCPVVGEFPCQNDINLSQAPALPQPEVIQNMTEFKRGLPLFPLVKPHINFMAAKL
IDE inh – cellular human IDE inhibition. AID 434962. inhibition, % at 5.59 µM. 320,000 tested, 0.41% active. HEK cells, FAbetaB cleavage, fluorescence polarization. P14735;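 active = percent inhibition above the average of all tested compounds plus 3 SD, set per screening campaign, cut at about 16% in these data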;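 also: IDE supplied by intact live HEK cells; FP after avidin binding of uncleaved biotin substrate so inhibition keeps polarization high; 0% = DMSO wells and 100% = 60 µM reference IDE inhibitor Ii1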
CRFR2-BP antag – antagonists of CRF-binding protein/CRF-R2 receptor complex; HEK293 CRF-R2/CRF-BP, CRF-induced calcium fluorescence; inhibition, % at 11.8 µM; 350,000 tested, 0.59% active;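 active = inhibition of the ligand-induced calcium signal above about 50% at the single tested concentration, limit read from the data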
CRFR2-BP ag – CRF-BP/CRF-R2 complex agonism; 350,000 tested, 0.46% active; activation, % at 13.2 µM; HEK293 CRF-R2/CRF-BP, calcium dye fluorescence (FLIPR); percent of saturating CRF peptide response; AID 588473;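 active = activation of at least 50%, plus an integration ratio under a set limit after plate pattern correction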;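 also: plate controls were neutral control wells without compound for no effect and CRF at EC100 for full effect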
RTF Ca sens act – cardiac RTF calcium sensitization; IANBD-labeled TnC RTF fluorescence at EC20 calcium; 0% EC20 calcium, 100% full calcium; activation, % at 7.2 µM; 340,000 tested, 0.24% active; AID 493008;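 active = activation above the mean over all tested compounds plus 3 SD, cut at about 30% in these data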;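 also: rise in fluorescence read as greater calcium sensitivity of cardiac thin filaments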
Active calls of the source: *; . = not tested or not shown.

SMILES | RTF Ca sens inh | IDE cell activ | IDE inh | CRFR2-BP antag | CRFR2-BP ag | RTF Ca sens act
Cc1ccc(C(C)C)c2c1C(c1ccc3c(c1)OCO3)CC(=O)O2 (centres undefined) | -2.5 | 6.0 | . | -8.1 | 66.3* | -2.3
O=[N+]([O-])c1ccc(N(c2ccccc2)c2ccccc2)cc1 | -24.2 | -2.9 | 5.6 | -37.5 | 54.5* | 21.6
O=C(Nc1ccc(Oc2ccccc2)cc1)C1CCN(c2c3c(nc4ncnn24)CCC3)CC1 | 1.9 | -2.2 | 5.5 | -32.1 | 0.7 | -4.8
Cc1ccccc1NC1=NC(=S)N(c2ccccc2)C12CCCCC2 | -0.8 | 4.2 | -0.7 | 60.5* | 1.8 | 6.0
COCCNC(=O)Cn1nc(-c2ccccc2C)ccc1=O | -7.5 | 4.6 | 0.5 | 2.2 | 0.2 | -3.3
Cc1ccc(-c2sc(-c3ccccc3)nc2CC(=O)Nc2ccccc2F)cc1 | -2.2 | 0.5 | 3.2 | -195.2 | 127.5* | 2.5
O=C(CSc1ncn[nH]1)Nc1cc(S(=O)(=O)N2CCCC2)ccc1Cl | -2.3 | 5.6 | 0.1 | 50.0* | 1.1 | 1.2
C#CCOCCOCCOCCNc1nc(N2CCN(C(=O)CCCCCCCCCCNC(=O)Cn3cc(CCCCCN)nn3)CC2)nc(N2CCN(C(=O)CCCCCCCCCCNC(=O)[C@@H](CCSC)n3cc(CCO)nn3)CC2)n1 | -1.5 | 31.2* | 4.0 | -17.9 | 11.8 | 9.6
COc1ccc(C(Nc2cccc([N+](=O)[O-])c2)P(=O)(OC(C)C)OC(C)C)cc1 (centres undefined) | -6.3 | 6.9 | 7.1 | -9.1 | 0.6 | 5.3
Cc1ccc(N(Cc2ccc([N+](=O)[O-])cc2)C(=O)c2ccco2)cc1 | -1.7 | 0.3 | 1.8 | 61.6* | -4.0 | 5.3
CC(C)N(C(=O)COC(=O)c1cncc(Br)c1)C(C)C | -0.9 | -3.0 | 1.4 | 104.3* | 1.7 | 2.2
CCOc1ccc(C(C(=O)NC2CCCC2)N(Cc2ccccc2)C(=O)c2nsc(Cl)c2Cl)cc1 (centres undefined) | -2.1 | 3.1 | 4.4 | 0.3 | 4.9 | 2.8
Cc1cc([N+](=O)[O-])ccc1NCc1ccccc1 | -9.6 | 5.6 | 6.4 | 113.7* | 1.3 | -3.4
COCCSc1ccccc1C(=O)N1CCc2ccccc21 | -8.1 | -1.6 | . | -6.6 | -1.7 | 4.0
C[C@H](CO)N1C[C@H](C)[C@@H](CN(C)C(=O)Nc2ccc3c(c2)OCO3)Oc2c(NC(=O)Cc3ccccc3)cccc2C1=O | 4.4 | 2.1 | -3.6 | -3.7 | 1.7 | -0.9
S=C(Nc1ccc2c(c1)OCO2)Nc1ccccc1Cl | 0.5 | 0.2 | 1.7 | 76.4* | 0.7 | 1.9
COc1cc(CN(C(=O)c2ccco2)c2ccc(C)cc2)ccc1O | 0.1 | -3.8 | 1.1 | 28.5 | -3.9 | 2.0
COc1cc(/C=C2\SC(=O)N(CC(=O)Nc3cccc(C)c3)C2=O)cc([N+](=O)[O-])c1O | . | . | . | 27.7 | -1.9 | .
COc1ccc(CNc2cc([N+](=O)[O-])ccc2OC)cc1 | 6.8 | 0.1 | -4.0 | 88.6* | -1.6 | 0.7
COc1ccccc1N1CCN(C2CCCCC2NS(=O)(=O)c2ccc(Cl)cc2)CC1 (centres undefined) | -9.6 | 5.8 | -0.2 | -195.8 | 212.3* | -3.9
CC(C)N1CC(C(=O)Nc2ccc(Br)c(Cl)c2)CC1=O (centres undefined) | -5.2 | -4.7 | 2.0 | 60.3* | 0.3 | 3.3
O=C(c1ccccc1)c1ccc2c(c1)OCCOCCOCCO2 | -9.4 | -8.4 | 5.1 | 5.7 | 0.1 | 3.2
O=C(c1ccccc1NS(=O)(=O)c1ccc(F)cc1)N1CCCCC1 | -1.6 | 1.6 | -1.4 | -21.6 | 1.7 | -0.2
O=Cc1cn(-c2ccccc2)nc1-c1ccc2c(c1)OCCO2 | -19.1 | -0.3 | 5.6 | 61.1* | 5.3 | 9.9
COc1ccccc1N1CCN(S(=O)(=O)c2ccc3nc(-c4ccccc4)[nH]c3c2)CC1 | -1.7 | -24.5 | 31.9* | -20.7 | -1.2 | -1.1
SMILES | RTF Ca sens inh | IDE cell activ | IDE inh | CRFR2-BP antag | CRFR2-BP ag | RTF Ca sens act
CCCN(C(=O)CSc1n[nH]c(-c2ccc(OC)cc2)n1)c1c(N)n(Cc2ccccc2)c(=O)[nH]c1=O | -2.6 | 2.0 | 8.5 | 59.2* | 1.0 | -10.9
CC1=C(C(=O)OCc2ccccc2)C(c2ccc(Br)cc2)NC(=O)N1CCCC(=O)O (centres undefined) | . | . | -7.9 | 10.6 | -0.3 | .
Cc1c(Cc2ccccc2)c(=O)n2c([nH]c3ccccc32)c1C#N | 4.2 | -0.2 | 1.0 | 10.7 | 32.6 | -3.9
Cc1ccc(S(=O)(=O)N2CCCCC2)cc1C(=O)N(CCc1ccccc1)Cc1ccccc1 | -7.9 | 2.1 | 2.0 | 67.0* | 3.8 | -7.4
O=C(Cc1coc2cc(O)ccc12)NNC(=O)c1cccs1 | -8.9 | -0.5 | -1.9 | 12.1 | -2.2 | 1.5
COc1cc(C2C(C(=O)c3ccc(C)o3)=C(O)C(=O)N2c2cc(C)on2)cc(Br)c1O (centres undefined) | -18.2 | -1.4 | 12.2 | -17.9 | -2.5 | 1.4
CC(C)c1ccc[n+](-c2nc([O-])sc2C=O)c1 | . | . | 6.9 | 0.8 | -1.8 | .
CC(Oc1ccc(C(=O)c2ccccc2)cc1)C(=O)Nc1ccc(S(N)(=O)=O)cc1 (centres undefined) | -0.9 | -0.2 | 5.2 | -56.9 | 61.2* | -0.8
Cc1ccc(S(=O)(=O)Nc2cc(=O)[nH]c(SCC(=O)Nc3cccc(C(F)(F)F)c3)n2)cc1 | 0.7 | 3.6 | . | 109.9* | -0.8 | -6.3
Cc1ccc[n+](C(C)C(=O)c2ccc(Cl)cc2)c1 (centres undefined) | -2.1 | 5.3 | -3.1 | 23.8 | 9.5 | -0.1
O=C(/C=C/c1ccc([N+](=O)[O-])cc1)c1cccs1 | -20.2 | 1.9 | -4.8 | -14.5 | -0.9 | 6.4
COc1cc2c3nnc(-c4ccc(F)cc4)c-3cn(Cc3cccc(C)c3)c2cc1OC | -34.0 | 4.6 | 3.3 | -16.9 | 4.7 | 17.8
O=C(NCCc1ccccc1)c1cccc2c1C(=O)N(C1CCCCC1)C2 | -1.4 | 6.0 | -3.9 | 15.3 | 2.1 | -0.7
COc1cc(C(=O)c2ccccc2C(=O)O)c(OC)c2c1CCCC2 | -1.2 | 6.8 | . | 5.4 | -1.9 | 1.8
CCCCCCn1c(=O)c(F)cn(Cc2ccc(OC)c([N+](=O)[O-])c2)c1=O | -21.1 | 6.9 | 1.9 | 58.7* | -1.6 | 2.2
COc1ccccc1OCCNC(=O)C1CC(=O)N(Cc2ccc(C)cc2)C1 (centres undefined) | -3.5 | 5.3 | 11.5 | 9.8 | 1.3 | -2.5
COc1cc(/C=C2\SC(=O)N(c3ccccc3Cl)C2=O)cc([N+](=O)[O-])c1O | 9.0 | 5.9 | . | 87.7* | -0.7 | -3.4
CCN(CC(=O)Nc1c(F)cccc1F)C(=O)c1ccc2c(=O)n3c(nc2c1)CCC3 | -2.8 | 4.0 | . | 103.7* | -0.9 | -1.4
O=C1CCSc2c1ccc1ccccc21 | -0.4 | 4.6 | . | 60.9* | -3.4 | -2.0

Source: PubChem (several laboratories)
